Screening results as filed in PubChem.
Most compounds without a hit are left out; they make up all but 15% or so of the library.
ELG1 repair inh = blocks ELG1-dependent DNA repair in HEK293T cells. HEK293T ELG1-luciferase reporter, luminescence, 16 h; DNA damage induced by 5-fluorouridine. Potency, µM (top dose mostly 46.1 µM), actives largely listed as inhibitors. actives 2.3% (n = 330,000). AID 504467; also: nearly all actives have a fitted effect of over 55% in size
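Cells (2,000 per well) received 5-fluorouridine plus test compound or DMSO and were incubated 16 hr at 37 °C, 5% CO2. Luciferase activity was read by luminescence 30 min after ONE-Glo addition; signal suppression marked inhibition of damage-induced ELG1 function.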
DT40 TDP1 CPT = DT40-hTDP1 cell growth loss with CPT; chicken DT40 Tdp1-/-;hTDP1 cells + 20 nM CPT, ATP luminescence, 48 h; Potency, µM (top dose mostly 46.2 µM), usual class: inhibitors; actives 12% (n = 420,000); AID 686979; also: nearly all actives have a fitted effect of over 55% in size
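Chicken DT40 Tdp1-/- cells complemented with human TDP1, 400 cells/well, exposed to compounds plus 20 nM camptothecin for at least 48 h at 37 C; viability read as ATP content by CellTiter-Glo luminescence.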
DT40 TDP1 no CPT = qHTS for Inhibitors of human tyrosyl-DNA phosphodiesterase 1 (TDP1): qHTS in cells in absence of CPT; DT40 Tdp1-/- hTDP1 cells, no CPT, ATP luminescence, 48 h; Potency, µM (series often up to 46.2 µM), most hits filed as inhibitors; actives 15% (n = 420,000); also: nearly all actives have a fitted effect of over 55% in size
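Chicken DT40 Tdp1-/- cells complemented with human TDP1, screened without camptothecin (DMSO vehicle only), 400 cells/well. Compounds pin-transferred, cells incubated at 37 °C for at least 48 hr. Growth read as ATP-dependent luminescence (CellTiter-Glo, 30 min at RT).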
VP16 counter = Gal4-VP16 reporter inhibition counter-screen; Drosophila S2 Gal4-VP16 UAS-luciferase, luminescence, 20 h; Potency, µM (series often up to 53.6 µM), actives largely listed as inhibitors; AID 2546; actives 3.5% (n = 310,000);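 also: Gal4-VP16 expression switched on by copper sulfate through the metallothionein promoter; nearly all actives have a fitted effect of over 50% in size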
ALOX12 inh = ALOX12 (human) lipoxygenase inhibition; P18054; actives 1.1% (n = 580,000); Potency, µM (highest dose often 108 µM), usual class: inhibitors; purified 12hLO, xylenol orange hydroperoxide absorbance; AID 1671190
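Purified human 12hLO at 150 nM in 25 mM Hepes, 0.01% Triton X-100, pH 7.0, preincubated 15 min at room temperature with compound. Reaction started with 40 uM arachidonic acid, 30 min at room temperature. Hydroperoxide measured by Fe-xylenol orange, 573/405 nm absorbance ratio.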
RORgamma inh = ROR gamma (mouse) transcription inhibition; P51450; Potency, µM (highest dose often 53.6 µM), hits mostly inhibitors; Drosophila S2 Gal4-RORgamma UAS-luciferase reporter, 20 h; AID 2551; actives 5.4% (n = 310,000); also: nearly all actives have a fitted effect of over 60% in size
Target sequence (P51450 whole entry, looked up, the tested form may be a part): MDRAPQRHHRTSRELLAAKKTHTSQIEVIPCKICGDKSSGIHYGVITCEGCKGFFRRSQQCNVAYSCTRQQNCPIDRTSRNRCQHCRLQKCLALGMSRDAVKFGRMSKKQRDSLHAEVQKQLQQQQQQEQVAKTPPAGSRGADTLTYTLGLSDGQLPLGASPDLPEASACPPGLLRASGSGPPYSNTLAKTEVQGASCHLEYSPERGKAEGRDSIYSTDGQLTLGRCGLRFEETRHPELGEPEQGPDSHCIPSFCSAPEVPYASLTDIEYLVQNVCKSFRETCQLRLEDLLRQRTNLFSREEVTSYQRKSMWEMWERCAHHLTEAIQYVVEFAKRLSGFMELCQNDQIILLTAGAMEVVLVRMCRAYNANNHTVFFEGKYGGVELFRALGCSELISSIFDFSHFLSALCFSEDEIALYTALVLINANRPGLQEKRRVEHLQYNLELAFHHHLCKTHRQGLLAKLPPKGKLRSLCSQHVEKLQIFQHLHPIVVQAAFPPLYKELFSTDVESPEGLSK
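Drosophila S2 cells stably expressing Gal4-DBD/mouse RORγ fusion under metallothionein promoter plus UAS-luciferase; compound 1 h, then 700 uM CuSO4 induction for 20 h at ambient temperature; inhibition read as reduced luminescence.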
Numbers stand for hits; – = inactive; ? = inconclusive; · = not tested or not shown; [ ] = dose if it differs, or a comment. Calls follow the shape of the dose curve; as a rule, active = well fitted curve in the direction sought with a large enough effect; inconclusive = small, poorly fitted or top-dose-only effect, or another doubt; inactive = no such curve, though single readings can be large; an effect the other way counts as inactive or inconclusive.

SMILES	ELG1 repair inh	DT40 TDP1 CPT	DT40 TDP1 no CPT	VP16 counter	ALOX12 inh	RORgamma inh
Cc1ccc(OCCn2cc(C(=O)c3ccco3)c3ccccc32)cc1C	·	15µM	18µM	·	–	·
Cc1cc(-c2n[nH]c(=S)n2/N=C/c2ccc(C)s2)n[nH]1	–	–	–	–	?	–
CC(=O)c1ccc(S(=O)(=O)N2CCN(c3ccccc3F)CC2)cc1	?	–	–	–	–	?
CCCCC(c1nc2ccccc2[nH]1)n1c(-c2ccccc2)nc2ccccc21 (centres undefined)	·	–	–	·	–	·
O=C(O)c1cccc(S(=O)(=O)Nc2ccc([N+](=O)[O-])cc2O)c1	–	–	–	–	–	–
Cc1c(Br)c(=O)oc2c(Br)c(O)c(O)cc12	–	–	–	–	22µM	5µM
CCN(CC)C(=O)CCc1c(C)nn(-c2ccccc2)c1Oc1ccccc1	·	·	·	·	–	·
CC(C)NC(=O)c1ccccc1NC(=O)C(C)Oc1ccccc1 (centres undefined)	–	–	–	–	–	–
CC1CCc2c(nc3ncnn3c2N2CCN(c3ccccc3)CC2)C1 (centres undefined)	–	?	?	–	–	–
CCc1ccc(NC(=O)c2cnc(N3CCN(c4ccccn4)CC3)c3ccccc23)cc1	?	7.3µM	6.5µM	–	–	–
Oc1c(C(c2ccco2)N2CCN(C(c3ccccc3)c3ccccc3)CC2)sc2ncnn12 (centres undefined)	?	?	21µM	–	–	?
CCCCCn1nc(C(=O)OCCOc2cccc(C)c2)c2ccccc2c1=O	·	·	·	·	–	·
Cc1cccc(-c2ocnc2C(=O)NCCc2ccccc2C)c1	·	·	·	·	–	·
CCOc1ccccc1C1NC(=O)N(CC(=O)Nc2cccc(F)c2)C2=C1C(=O)OC2 (centres undefined)	·	·	·	·	–	·
Fc1ccc(C(Nc2ccccn2)c2c[nH]c3ccccc23)cc1 (centres undefined)	–	?	?	–	6.3µM	–
CC(CCN1CCN(CCO)CC1)c1ccccc1 (centres undefined)	–	–	–	–	?	2.82µM
CC1(C)CC(NC(=O)c2coc(=O)c(Br)c2)CC(C)(C)N1	?	0.326µM	0.517µM	–	–	?
O=C(OCC(=O)N1CCN(c2ccccc2)CC1)C1CCCN1S(=O)(=O)c1ccc(Cl)cc1 (centres undefined)	–	?	21µM	·	?	·
O=C(CCC(=O)N1CCN(c2ccc(O)cc2)CC1)c1cccs1	–	?	23µM	?	–	–
O=C1CCCC2=C1Sc1ccc(Cl)cc1N2	–	–	?	–	?	–
CCN1C(=O)[C@H]2[C@@H](c3ccc(-c4ccc(OC)cc4)c(OC)c3)N[C@@](CC(C)C)(C(=O)OC)[C@H]2C1=O	–	?	?	·	–	·
CC(C)CC(=O)NC(=S)Nc1ccc(N2CCN(C(=O)c3cccs3)CC2)cc1	?	?	20.6µM	6.31µM	?	7.08µM
CCc1cccc(NS(=O)(=O)c2ccc3c(c2)N(C)CCO3)c1	–	13µM	?	?	–	–
Cc1cc(-c2n[nH]c(=S)n2/N=C/c2ccccc2[N+](=O)[O-])n[nH]1	?	–	–	?	?	–
COc1ccccc1-c1noc(-c2ccc(NCc3ccco3)c([N+](=O)[O-])c2)n1	·	11.6µM	11.6µM	·	–	·
SMILES	ELG1 repair inh	DT40 TDP1 CPT	DT40 TDP1 no CPT	VP16 counter	ALOX12 inh	RORgamma inh
O=C(O)c1ccccc1SCc1cn2ccccc2n1	?	–	–	–	?	–
CCOC(=O)c1c(Nc2ccc(C)cc2)nnc(-c2ccccc2)c1-c1ccccc1	·	?	18.4µM	·	–	·
CCS(=O)(=O)N1CCCCCCNC(=O)[C@@H]2C[C@@H](C(=O)NCCc3c[nH]c4ccccc34)C[C@@H]21	·	·	·	·	–	·
CCc1nnc(NC(=O)CSc2nc3c([nH]c4ccccc43)c(=O)n2-c2ccc(C)cc2)s1	·	–	–	·	–	·
Cc1ccc(-c2nn(-c3ccccc3)cc2/C=N/NS(=O)(=O)c2ccccc2)cc1	?	29.1µM	?	–	–	?
COc1cc([N+](=O)[O-])cc(/C=N/NC(=O)C(C)Nc2cccc3ccccc23)c1O (centres undefined)	?	16.4µM	?	0.501µM	?	0.398µM
